# Counter-ions that a name gives are not always drawn.
# Test system: thyroid hormone receptor (endogenous TRα and TRβ)
# Set-up: species or system GH3-TRE-Luc (rat pituitary); GH3-TRE-Luc luciferase reporter, antagonist mode against 1 nM T3, loss of signal, qHTS
# Conditions: antagonist mode, 1 nM T3, no GH3 cytotoxicity hit, read-out: Average AC50 (uM) GH3-TRE-Antag
row,Structure (SMILES),AC50 [µM]
1,C[C@]12CC[C@H]3[C@@H](CCC4=CC(=O)CC[C@@]43C)[C@@H]1CC[C@H]2O [Epitestosterone],38.7
2,CC(C)=CCN1CC[C@]2(C)c3cc(O)ccc3C[C@H]1[C@H]2C [(+)-Pentazocine succinate],37.2
3,"O=[N+]([O-])c1cccc2cccc([N+](=O)[O-])c12 [1,8-Dinitronaphthalene]",49.5
4,N#CSCc1ccccc1 [Benzyl thiocyanate],56.4
5,CCCSP(=S)(OCC)Oc1ccc(Cl)cc1Cl (stereo not drawn) [Prothiofos],86.7
6,C[C@]12CC[C@H]3[C@@H](CCC4=CC(=O)CC[C@@]43C)[C@@H]1CC[C@@H]2OC(=O)CCc1ccccc1 [Testosterone 17-phenylpropionate],30
7,CCc1cc2c(s1)-n1c(C)nnc1CN=C2c1ccccc1Cl [Etizolam],> 50
8,O=c1c2ccccc2c(=O)c2c1cc(Cl)c1[nH]c3c([nH]c12)c(Cl)cc1c(=O)c2ccccc2c(=O)c13 [D&C Blue No. 9],57.8
9,CCOP(=S)(OCC)SCSP(=S)(OCC)OCC [Ethion],71.9
10,O=C(O)C(F)(F)C(F)(F)C(F)(F)C(F)(F)C(F)(F)C(F)(F)C(F)(F)F [Ammonium perfluorooctanoate],77.1
11,COP(=O)(OC)O/C(=C\Cl)c1cc(Cl)c(Cl)cc1Cl [Z-Tetrachlorvinphos],37.7
12,"COc1ccc2[nH]cc(CCN(C(C)C)C(C)C)c2c1 [5-Methoxy-N,N-diisopropyltryptamine hydrochloride]",70.7
13,COP(=S)(OC)Oc1ccc(S(=O)(=O)N(C)C)cc1 [Famphur],> 50
14,CCOP(=S)(OCC)SCn1nnc2ccccc2c1=O [Azinphos-ethyl],> 90
15,COP(=S)(OC)SCN1C(=O)c2ccccc2C1=O [Phosmet],> 50
16,CCOP(=S)(OCC)Oc1cc(C)nc(C(C)C)n1 [Diazinon],46.4
17,CNC(=O)O/N=C(\SC)C(=O)N(C)C [Oxamyl],> 90

row,Structure (SMILES),AC50 [µM]
1,CC[C@@H](O)C(C[C@@H](C)N(C)C)(c1ccccc1)c1ccccc1 [(+)-alpha-Methadol hydrochloride],55.7
2,CON(C)C(=O)Nc1ccc(Br)c(Cl)c1 [Chlorbromuron],60.7
3,CN(C)c1ccc(C(c2ccccc2)c2ccc(N(C)C)cc2)cc1 [Leucomalachite green],20.8
4,CCOP(=S)(OCC)SCSC(C)(C)C [Terbufos],85
5,C[C@H](CN1CCOCC1)C(C(=O)N1CCCC1)(c1ccccc1)c1ccccc1 [Dextromoramide tartrate],56.7
6,CCCCC(CC)COP(=O)(Oc1ccccc1)Oc1ccccc1 (stereo not drawn) [2-Ethylhexyl diphenyl phosphate],48.3
7,CC(C)=CC1C(C(=O)OCN2C(=O)C3=C(CCCC3)C2=O)C1(C)C (stereo not drawn) [Tetramethrin],> 50
8,CCN(CC)C(=O)[C@@H]1C=C2c3cccc4[nH]cc(c34)C[C@H]2N(C)C1 [Lysergide],> 50
9,C[C@@H]1[C@H]2Cc3ccc(O)cc3[C@]1(C)CCN2C [(-)-Metazocine fumarate (1:1)],50.6
10,"Oc1ccc(Cl)c(Cl)c1 [3,4-Dichlorophenol]",59.5
11,"Clc1ccccc1-c1ccccc1Cl [2,2'-Dichlorobiphenyl]",> 100
12,"OCC(c1ccc(Cl)cc1)c1ccc(Cl)cc1 [2,2-Bis(4-chlorophenyl)ethanol]",46.2
13,ClC1(Cl)C2(Cl)C3(Cl)C4(Cl)C(Cl)(Cl)C5(Cl)C3(Cl)C1(Cl)C5(Cl)C24Cl (stereo not drawn) [Mirex],> 90
14,C[C@]12CC[C@H](O)C[C@H]1CC[C@@H]1[C@@H]2CC[C@]2(C)[C@@H](c3ccc(=O)oc3)C[C@H]3O[C@]132 [Bufogenin],39.2
15,COC(=O)c1c(C(F)F)nc(C(F)(F)F)c(C2=NCCS2)c1CC(C)C [Thiazopyr],> 90
16,COP(=S)(OC)Oc1nc(Cl)c(Cl)cc1Cl [Chlorpyrifos-methyl],78.8
17,CCCCSP(=O)(SCCCC)SCCCC [Tribufos],50.4

# Same assay, conditions: read-out: Average AC50 (uM) GH3-TRE-Antag; 24 h; antagonist
row,Structure (SMILES),AC50 [µM]
1,CCCCCCCCC(=O)NCc1ccc(O)c(OC)c1 [Nonivamide],> 50
2,CSCCCN=C=S [3-(Methylthio)propyl isothiocyanate],> 90
3,O=C1Nc2ccc(Cl)cc2C(c2ccccc2)=NC1O (stereo not drawn) [Oxazepam],> 50
4,Cl[Si](Cl)(c1ccccc1)c1ccccc1 [Dichlorodiphenylsilane],76.3
5,O=C1CN=C(c2ccccc2)c2cc(Cl)ccc2N1 [Desmethyldiazepam],22.9
